For ten compounds, growth inhibition results are on record in PubChem BioAssay (NCI).

Test [1] in a line: NCI Yeast Anticancer Drug Screen. Data for the rad50 strain (AID 155).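 Further: 0% = growth of vehicle-only cultures of the same strain.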 The conditions noted are these: S. cerevisiae rad50 strain growth inhibition, stronger effect = higher value. An outline of the steps: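 Genetically altered yeast (DNA repair pathway); compound treatment; growth inhibition vs vehicle ctrl.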
The nature of test [2]: NCI Yeast Anticancer Drug Screen. Data for the mec2-1 strain (AID 157). The conditions noted are these: S. cerevisiae mec2-1 strain, stronger effect = higher value. An outline of the steps:
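Strain: mec2-1 (DNA repair/cell cycle alteration). Compound exposure, then growth measured; inhibition expressed relative to vehicle.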

Test [3] is described as follows: NCI Yeast Anticancer Drug Screen. Data for the sgs1 mgt1 strain (AID 161).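 Further: 0% = growth of cultures given vehicle only.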 The conditions noted are these: S. cerevisiae sgs1 mgt1 strain, stronger effect = higher value. An outline of the steps:
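Mutant yeast exposed to compound; growth scored against vehicle-only wells.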

Test [4] is described as follows: NCI Yeast Anticancer Drug Screen. Data for the cln2 rad14 strain (AID 165).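 Further: 0% = growth equal to vehicle treated cultures.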 The conditions noted are these: S. cerevisiae cln2 rad14 strain, stronger effect = higher value. An outline of the steps: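 Compounds are applied to the cln2 rad14 yeast strain, and growth is then compared with that of vehicle-treated cultures to give inhibition.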
The nature of test [5]: NCI Yeast Anticancer Drug Screen. Data for the bub3 strain (AID 167). The conditions noted are these: S. cerevisiae bub3 mutant strain, stronger effect = higher value. An outline of the steps: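 Yeast carrying a defined mutation is treated with each compound, and growth is compared with that of vehicle-exposed cells to give inhibition.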
The nature of test [6]: NCI Yeast Anticancer Drug Screen. Data for the mlh1 rad18 strain (AID 175). The conditions noted are these: S. cerevisiae mlh1 rad18 strain growth inhibition, stronger effect = higher value. An outline of the steps:
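Read-out is yeast growth inhibition, calculated against vehicle-only controls. The compound was applied to a strain engineered with DNA damage repair alterations.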

[7] abbreviates: at 5.0 µM (retest, dose inferred, filed as 0.5).
The mark [8] stands for this setting: at 50.0 µM (retest, dose inferred, filed as 5.0).

The structures appear in SMILES notation. About 79,000 compounds went through this panel and 15% of them were active in at least one assay; those are over-represented in the sample as a whole. A number with no mark means an inactive call. The source made the active and inactive calls. No stated cut-off is given here; in the data, active means growth inhibition above about 70%; inactive means the rest.

As for `CCCCCCCCCCCCOc1c(Cl)cc(Cl)c(Cl)c1Cc1c(O)c(Cl)cc(Cl)c1Cl`, the growth inhibition in test [1] (setting [7]) was 1%; in test [1] (setting [8]), 86% (active); in test [1] (at 50.0 µM) it was 97.5% (active); in test [2] (setting [7]) it was 0%; in test [2] (setting [8]), 92% (active); in test [2] (at 50.0 µM) it was 98.5% (active). The growth inhibition in test [3] (setting [7]) is 2%; in test [3] (setting [8]), 72% (active); in test [3] (at 50.0 µM) it was 98.3% (active); in test [4] (setting [7]) it was -2%; in test [4] (setting [8]) it was 87% (active); in test [4] (at 50.0 µM) it was 97.2% (active). Further, the growth inhibition in test [5] (setting [7]) was 0%; in test [5] (setting [8]) it was 89% (active); in test [5] (at 50.0 µM) it was 96.4% (active); in test [6] (setting [7]), 2%; in test [6] (setting [8]), 87% (active); in test [6] (at 50.0 µM), 97.7% (active).
For `N/N=C(/N)SCCCCCCCCCCS/C(N)=N/N`, the growth inhibition was -6% in test [1] (setting [7]); 5% in test [1] (setting [8]); 21.4% in test [1] (at 50.0 µM); -4% in test [2] (setting [7]); 78% (active) in test [2] (setting [8]); 48.5% in test [2] (at 50.0 µM). For the same compound, the growth inhibition was -35% in test [3] (setting [7]); 76% (active) in test [3] (setting [8]); 82.3% (active) in test [3] (at 50.0 µM); -10% in test [4] (setting [7]); -28% in test [4] (setting [8]); 51.9% in test [4] (at 50.0 µM). The growth inhibition was -6% in test [5] (setting [7]); 7% in test [5] (setting [8]); 15.2% in test [5] (at 50.0 µM); -8% in test [6] (setting [7]); 39% in test [6] (setting [8]); 79.8% (active) in test [6] (at 50.0 µM).
For the compound `Oc1c(Br)cc(Cl)cc1Br`, the growth inhibition in test [1] (setting [7]) was -4%; in test [1] (setting [8]), 98% (active); in test [1] (at 50.0 µM) it was 93.5% (active); in test [2] (setting [7]), 5%; in test [2] (setting [8]), 99% (active); in test [2] (at 50.0 µM) it was 98% (active). Also, the growth inhibition in test [3] (setting [7]) was 4%; in test [3] (setting [8]) it was 99% (active); in test [3] (at 50.0 µM) it was 86.5% (active); in test [4] (setting [7]) it was -11%; in test [4] (setting [8]), 98% (active); in test [4] (at 50.0 µM), 90.5% (active). In addition, the growth inhibition was -6% in test [5] (setting [7]); 97% (active) in test [5] (setting [8]); 96% (active) in test [5] (at 50.0 µM); 3% in test [6] (setting [7]); 96% (active) in test [6] (setting [8]); 97.5% (active) in test [6] (at 50.0 µM).
With `C=CCNC(=O)NC(=O)CSC1=NNC2(C(=O)N1)c1ccccc1-c1ccccc12`, the growth inhibition in test [1] (setting [7]) was -4%; in test [1] (setting [8]), 74% (active); in test [1] (at 50.0 µM), 85.2% (active); in test [2] (setting [7]), -21%; in test [2] (setting [8]), 65%; in test [2] (at 50.0 µM), 78.7% (active). In addition, the growth inhibition in test [3] (setting [7]) was -11%; in test [3] (setting [8]), 85% (active); in test [3] (at 50.0 µM), 87.1% (active); in test [4] (setting [7]), 2%; in test [4] (setting [8]), 82% (active); in test [4] (at 50.0 µM) it was 85.7% (active). Further, the growth inhibition in test [5] (setting [7]) was -16%; in test [5] (setting [8]) it was 91% (active); in test [5] (at 50.0 µM) it was 86.5% (active); in test [6] (setting [7]), -6%; in test [6] (setting [8]) it was 88% (active); in test [6] (at 50.0 µM), 86.7% (active).
With `Cc1c2ccccc2c(=O)n2c(-c3ccccn3)cccc12`, the growth inhibition is -47% in test [1] (setting [7]); -14% in test [1] (setting [8]); 46.8% in test [1] (at 50.0 µM); -20% in test [2] (setting [7]); -16% in test [2] (setting [8]); -1.2% in test [2] (at 50.0 µM). For the same compound, the growth inhibition is 7% in test [3] (setting [7]); -3% in test [3] (setting [8]); 77.8% (active) in test [3] (at 50.0 µM); 8% in test [4] (setting [7]); 26% in test [4] (setting [8]); 33.1% in test [4] (at 50.0 µM). For the same compound, the growth inhibition in test [5] (setting [7]) was -26%; in test [5] (setting [8]) it was -17%; in test [5] (at 50.0 µM), 30.8%; in test [6] (setting [7]), -43%; in test [6] (setting [8]) it was 31%; in test [6] (at 50.0 µM) it was -6.4%.
Regarding `O=C(C[n+]1ccccc1Cl)c1ccc(F)cc1`, the growth inhibition in test [1] (setting [7]) was -3%; in test [1] (setting [8]), 99% (active); in test [1] (at 50.0 µM) it was -8%; in test [2] (setting [7]), -1%; in test [2] (setting [8]), 100% (active); in test [2] (at 50.0 µM) it was -0.8%. Besides, the growth inhibition in test [3] (setting [7]) was -1%; in test [3] (setting [8]), 99% (active); in test [3] (at 50.0 µM), 11.7%; in test [4] (setting [7]), -3%; in test [4] (setting [8]), 99% (active); in test [4] (at 50.0 µM), 79.5% (active). In addition, the growth inhibition in test [5] (setting [7]) was 4%; in test [5] (setting [8]) it was 99% (active); in test [5] (at 50.0 µM), 1.45%; in test [6] (setting [7]), -1%; in test [6] (setting [8]), 99% (active); in test [6] (at 50.0 µM) it was -12%.
With `CCCCCCC(=O)CCCCCC/C=C\CC1OC(=O)C(N)(CO)C1O` (stereo not given), the growth inhibition in test [1] (setting [7]) is 34%; in test [1] (setting [8]) it was 98% (active); in test [1] (at 50.0 µM) it was 91.5% (active); in test [2] (setting [7]), 45%; in test [2] (setting [8]) it was 99% (active); in test [2] (at 50.0 µM), 93.5% (active). The growth inhibition in test [3] (setting [7]) is 43%; in test [3] (setting [8]), 98% (active); in test [3] (at 50.0 µM) it was 93.2% (active); in test [4] (setting [7]) it was 55%; in test [4] (setting [8]) it was 98% (active); in test [4] (at 50.0 µM), 90% (active). In addition, the growth inhibition in test [5] (setting [7]) was 80% (active); in test [5] (setting [8]), 98% (active); in test [5] (at 50.0 µM), 91% (active); in test [6] (setting [7]) it was 58%; in test [6] (setting [8]), 98% (active); in test [6] (at 50.0 µM), 91.5% (active).
Regarding `O=c1cccccc1O.O=c1cccccc1O.O=c1cccccc1O.[Ru]`, the growth inhibition in test [1] (setting [7]) was 29%; in test [1] (setting [8]) it was 64%; in test [1] (at 50.0 µM), 87.5% (active); in test [2] (setting [7]), 32%; in test [2] (setting [8]), 90% (active); in test [2] (at 50.0 µM), 96.2% (active). Moreover, the growth inhibition in test [3] (setting [7]) is 49%; in test [3] (setting [8]), 81% (active); in test [3] (at 50.0 µM) it was 91.5% (active); in test [4] (setting [7]) it was 11%; in test [4] (setting [8]), 36%; in test [4] (at 50.0 µM) it was 26.4%. Moreover, the growth inhibition in test [5] (setting [7]) was -11%; in test [5] (setting [8]), -9%; in test [5] (at 50.0 µM), 15.8%; in test [6] (setting [7]) it was 55%; in test [6] (setting [8]) it was 81% (active); in test [6] (at 50.0 µM), 95.1% (active).
With `Cc1ccc(S(=O)(=O)N/N=C2/CCC3(O)CC2(C)CCC2[C@H]3CC2(C)C)cc1` (stereo not given in full), the growth inhibition is 17% in test [1] (setting [7]); 72% (active) in test [1] (setting [8]); 66.7% in test [1] (at 50.0 µM); -7% in test [2] (setting [7]); 83% (active) in test [2] (setting [8]); 57.2% in test [2] (at 50.0 µM). The growth inhibition in test [3] (setting [7]) was 1%; in test [3] (setting [8]), 54%; in test [3] (at 50.0 µM), 70.2% (active); in test [4] (setting [7]), 13%; in test [4] (setting [8]) it was 69%; in test [4] (at 50.0 µM), 83.8% (active). The growth inhibition is 2% in test [5] (setting [7]); 86% (active) in test [5] (setting [8]); 75% (active) in test [5] (at 50.0 µM); 5% in test [6] (setting [7]); 88% (active) in test [6] (setting [8]); 70.7% (active) in test [6] (at 50.0 µM).
For `COc1ccccc1OCC(COC(=O)Nc1ccc(C)cc1)OC(=O)Nc1ccc(C)cc1` (stereo not given), the growth inhibition is 2% in test [1] (setting [7]); 2% in test [1] (setting [8]); 88.4% (active) in test [1] (at 50.0 µM); -5% in test [2] (setting [7]); -5% in test [2] (setting [8]); 82.4% (active) in test [2] (at 50.0 µM). Besides, the growth inhibition is -18% in test [3] (setting [7]); -18% in test [3] (setting [8]); 85.2% (active) in test [3] (at 50.0 µM); -2% in test [4] (setting [7]); -2% in test [4] (setting [8]); 78.6% (active) in test [4] (at 50.0 µM). Besides, the growth inhibition in test [5] (setting [7]) was -1%; in test [5] (setting [8]), -1%; in test [5] (at 50.0 µM), 85% (active); in test [6] (setting [7]), -1%; in test [6] (setting [8]) it was -1%; in test [6] (at 50.0 µM) it was 78.7% (active).
